Where “and” joins values, the source holds several entries; their conditions need not be identical. Equal values may be shown once.

The subject of this experiment is Plasmodium falciparum. Briefly: GSK_TCMDC: Inhibition of Plasmodium falciparum Dd2 in whole red blood cells, using parasite LDH activity as an index of growth. Test compounds present at 2uM. The experiment is classed as functional.
One may read the Inhibition as the share of the control response that was lost under treatment. Molecule `CC(C)C1c2ccc(O)cc2CC2C(=O)N(C3CCCCC3)C(=O)N21` (stereo not given) yielded an Inhibition of 88%.

`O=C(Nc1cccc(Cl)c1Cl)Nc1ccnc2ccccc12`: the Inhibition is 47%.

As to `Clc1ccc(-c2[nH]c3ccccc3c2CN2CCC(N3CCCCC3)CC2)cc1`, the Inhibition is reported as 15%.

In the case of `O=C(/C=C/c1ccc(Cl)c(Cl)c1)NCCCCCN1CCC(c2c[nH]c3ccccc23)C(O)C1` (stereo not given), the Inhibition was 9% and 0%.

`CN(C)c1cccc2c1nc(-c1ccco1)n2CCNCc1ccccc1.O=C(O)C(F)(F)F` displayed an Inhibition of 97%.

Take `Cn1cccc1C(=O)C(=O)Nc1cccc(-c2ccc(-c3nc4cc(C(F)(F)F)ccc4[nH]3)cc2)c1`: the Inhibition was 27%.

In turn, `CCc1ccccc1N1CCN(CCCCNC(=O)c2ccc(NC(=O)c3ccc(Cl)cc3)cc2)CC1` yielded an Inhibition of 4%.

As for `COc1ccc(-c2cccc(NC(=O)c3cccc(Cl)c3)c2)cc1CN1CCN(C)CC1.O=C(O)C(F)(F)F`, the Inhibition is recorded as 48%.

Regarding `Clc1ccc(Nc2nc(-c3ccccn3)cs2)nc1`, the Inhibition stood at 90%.

For `O=C(NCc1ccccc1)c1nn(CCCN2CCC(N3CCCC3)CC2)cc1-c1ccc(Cl)c(Cl)c1`, the Inhibition worked out at 89%.

For `CC(C)CSc1cc(C(=O)Nc2cc(Cl)ccc2O)ccn1`, the Inhibition is reported as 34%.

In turn, `O=C(NCCc1ccc(Cl)c(Cl)c1)c1ccc(CNC(=O)c2ccc(O)c(-c3ccc(Cl)c(Cl)c3)c2)cc1` yielded an Inhibition of 3%.

`CC(C)NCc1ccc(-c2ccc(-c3nc4cc(C(F)(F)F)ccc4[nH]3)cc2)cc1.O=C(O)C(F)(F)F`: the Inhibition stood at 98%.

In turn, `CC[C@H](C)CNC(=O)c1cncc(-c2cccc(CN(C)C3CCN(C)CC3)c2)c1.O=C(O)C(F)(F)F` displayed an Inhibition of 59%.

With `CC(=O)N/N=C/[C@H](CCc1ccccc1)NC(=O)[C@H](CC(C)C)NC(=O)c1ccc(F)cc1`, the Inhibition is 86%.

Take `N=C(N)c1ccc(Nc2nccc(Nc3nc(-c4ccccc4)cs3)n2)cc1.O=C(O)C(F)(F)F`: the Inhibition turned out to be 75%.

Take `Cc1cccc2nc(-c3cccc(-c4cccc(NC(=O)c5cnccc5C(F)(F)F)c4)c3)[nH]c12`: the Inhibition was 47%.

`COc1ccc(CNC2CCN(C)CC2)cc1-c1ccc(S(=O)(=O)NCc2ccccc2)c(F)c1.O=C(O)C(F)(F)F` came in with an Inhibition of 97%.

`C/C(=C\C(=O)NC1CC1)c1ccccc1OCc1ccccc1` registered an Inhibition of 1%.

As to `Cc1cc(CNCCCCCCCNCc2ccc(-c3ccccc3)cc2)ccc1O`, the Inhibition was 6%.

In the case of `COc1cccc(NC(=O)c2cc(C(=O)Nc3cccc(OC)c3)cc([N+](=O)[O-])c2)c1`, the Inhibition was 61%.

In the case of `COc1ccc(-c2cccc(NC(=O)c3ccc(F)cc3)c2)cc1CNC(C)C.O=C(O)C(F)(F)F`, the Inhibition is 9%.

Regarding `Cc1cc(N(C)C)nc(Nc2ccc(NC(=O)C3CCCCC3)cc2)n1`, the Inhibition turned out to be 68%.

`O=C(/C=C/c1cc([N+](=O)[O-])ccc1Cl)N1CCC(CCN2CCC(c3c[nH]c4ccccc34)CC2)CC1` had an Inhibition of 26%.

For `COc1ccccc1CCNc1nc(C)cc(N[C@@H](CC(C)C)C(=O)Nc2ccccc2)n1.O=C(O)C(F)(F)F`, the Inhibition turned out to be 76%.

As for `CCN(CC)CCN(Cc1ccc(-c2ccc(C(F)(F)F)cc2)cc1)C(=O)Cn1c(CCc2cc(F)cc(F)c2)nc(=O)c2ccccc21.O=C(O)C(O)C(O)C(=O)O`, the Inhibition stood at 80%.

The molecule `OC(CNCc1ccccc1)c1cc(OCc2ccccc2)cc(OCc2ccccc2)c1` (stereo not given) gave an Inhibition of 76%.

With `CC(=O)Nc1ccc2[nH]cc(C3CCN(CCC4CCN(C(=O)/C=C/c5ccc(Cl)c(Cl)c5)CC4)CC3)c2n1`, the Inhibition is on record as 80%.

As to `CO/C(=C\C=C\c1cc2cc(Cl)c(Cl)cc2[nH]1)C(=O)NCCCNC12CC3CC(CC(C3)C1)C2`, the Inhibition came to 76%.

Molecule `Cl.FC(F)(F)c1ccccc1OCc1cc(-c2ccncc2)c(COc2ccccc2C(F)(F)F)cc1C1=CCNCC1` returned an Inhibition of 81%.

In turn, `CCCO[C@H](C(=O)OC)[C@@H](CC1Cc2ccccc2C1)C(=O)NCCC1=CCCCC1` gave an Inhibition of 57%.

`O=C(Nc1ccc(S(=O)(=O)NCCCN2CCOCC2)cc1)c1cc(-c2ccccc2)[nH]n1` came in with an Inhibition of 29%.

In the case of `CN(C)Cc1cccc(-c2ccc(NC(=O)c3ccc4c(=O)n(C5CCCCC5)cnc4c3)cc2)c1`, the Inhibition was 53%.

For the molecule `CC(=O)Nc1ncc(C(=O)Nc2ccc(-c3cccc(-c4nc5cc(F)ccc5[nH]4)c3)cc2)s1`, the Inhibition was 85%.

For `CC(C)(C)Oc1ccc(C[C@@H]2NC3(C(=O)N(Cc4ccc(Cl)c(Cl)c4)c4ccccc43)C3C(=O)N(c4ccc(Br)cc4)C(=O)C32)cc1` (stereo not given in full), the Inhibition came out at 25%.

On to `COc1ccc(NC(=O)c2ccc(Br)c(C)c2)cc1N1CCN(Cc2ccccc2)CC1.O=C(O)C(=O)O`, for which the Inhibition turned out to be 3%.

Molecule `Cc1cc(NCCC(=O)NCc2cccc(F)c2)nc(NCCc2ccc(F)cc2)n1.O=C(O)C(F)(F)F` had an Inhibition of 2%.

`CCc1c(C)c2ccc3c(c2oc1=O)CN(CCc1ccc(F)cc1)CO3`: the Inhibition came out at 85%.

For the molecule `Cc1cccc2nc(-c3ccc(-c4ccc(CNCCCN5CCCC5=O)cc4)s3)[nH]c12.O=C(O)C(F)(F)F`, the Inhibition turned out to be 43%.

Take `COc1ccc2nccc([C@@H](O)CN3CCC(NCc4ccc5c(n4)NCCC5)CC3)c2c1`: the Inhibition worked out at 39%.

Source of the values: ChEMBL document CHEMBL1157539, “Thousands of chemical starting points for antimalarial lead identification” (Nature, 2010).
